Values without a mark were called inactive. Inconclusive results are not listed. Entries that show only a call come without a potency. Active and inactive are the calls of the source. Unless noted, calls come from the whole dose curve; as a rule, active = well fitted curve in the direction sought with a large enough effect in the repeat runs; inconclusive = weak or mixed curves; inactive = no such curve, though single readings can be large; an effect the other way counts as inactive or inconclusive.
What was measured:
[1] = qHTS assay for small molecule agonists of the p53 signaling pathway (AID 651631; calls by dose curve; note: nearly all actives have a fitted effect of over 15% in size)
How it was run: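 Agonist mode screen using a stably integrated beta-lactamase gene under p53 response elements in HCT-116 cells. Compound exposure lasts 16 h at 37 °C; fluorescence intensity is measured following 2 h FRET substrate loading.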

[2] = qHTS assay for small molecules that induce genotoxicity in human embryonic kidney cells expressing luciferase-tagged ATAD5 (AID 651632); note: nearly all actives have a fitted effect of over 15% in size; note: potency is the fitted concentration of half-maximal effect
How it was run: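 Cells were seeded at 2,000 per well, dosed with compound, and incubated 16 hr at 37C in 5% CO2. Luciferase activity was then quantified after a 30 min room-temperature incubation with Amplite.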

[3] = qHTS assay for small molecule agonists of the p53 signaling pathway - cell viability (AID 651633; calls by dose curve; note: nearly all actives have a fitted effect of over 30% in size; note: potency is the fitted concentration of half-maximal effect)
How it was run: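 Viability counter-read: CellTiter-Glo luminescence (30 min, room temperature) in the same p53RE-bla plates. These plates had been exposed to compounds for 16 h at 37 C.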

[4] = qHTS assay for small molecule disruptors of the mitochondrial membrane potential (AID 720635); note: potency is the fitted concentration of half-maximal effect
How it was run: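 Mitochondrial membrane potential tracked with Mito-MPS dye, red aggregates (ex 540/em 590 nm) against green monomers (ex 490/em 535 nm). Compound treatment 1 hr at 37C, dye 30 min in HepG2.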

[5] = qHTS assay to test for compound auto fluorescence at 590 nm (red) in HepG2 cells (AID 720674)
How it was run: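 1 hr compound incubation on HepG2 cells, 37 C, 5% CO2; plate read ex 540 nm / em 590 nm; intensities reported as Rose Bengal sodium equivalents.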

[6] = qHTS assay to test for compound auto fluorescence at 535 nm (green) in HepG2 cells (AID 720675)
[7] = qHTS assay to test for compound auto fluorescence at 460 nm (blue) in HEK293 cells (AID 720678)
How it was run: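 Blue read-out at excitation 405 nm and emission 460 nm follows overnight compound exposure of HEK293 cells at 37C in 5% CO2. Activity is given as auto fluorescence equivalency to triamterene.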

[8] = qHTS assay to test for compound auto fluorescence at 590 nm (red) in HEK293 cells (AID 720679)
How it was run: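 Red channel, Ex/Em 540/590nm; signal expressed as equivalency to Rose Bengal sodium. HEK293, 2,000 cells/well, 10% dialyzed FBS; 23 nL compound pinned after 4-5 hr attachment; overnight 37C/5% CO2 before reading.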

[9] = qHTS assay to test for compound auto fluorescence at 535 nm (green) in HEK293 cells (AID 720680)
[10] = qHTS assay to test for compound auto fluorescence at 460 nm (blue) in HEK293 cell free culture (AID 720681)
How it was run: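 Blue fluorescence (Ex 405/Em 460 nm, triamterene-equivalent) was read immediately after pin transfer of compound or DMSO into medium (DMEM, 10% FBS) without cells.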

[11] = qHTS assay to test for compound auto fluorescence at 535 nm (green) in HEK293 cell free culture (AID 720682)
How it was run: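 No cells present: wells hold DMEM supplemented with 10% FBS, into which compound or vehicle is pinned. Green emission is then recorded (485 nm excitation, 535 nm emission) and scaled to fluorescein.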

[12] = qHTS assay to test for compound auto fluorescence at 460 nm (blue) in HepG2 cell free culture (AID 720685)
How it was run: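 Cell-free plates of MEM plus 10% FBS received 23 nL compound or DMSO vehicle; blue-channel (405/460 nm) intensity scored against triamterene as reference fluorophore.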

[13] = qHTS assay to test for compound auto fluorescence at 535 nm (green) in HepG2 cell free culture (AID 720686)
[14] = qHTS assay to test for compound auto fluorescence at 460 nm (blue) in HepG2 cells (AID 720687)
How it was run: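 Blue-channel autofluorescence (Ex/Em 405/460 nm, triamterene-equivalent) was measured after 1 hr compound exposure at 37 C, 5% CO2. Cells were HepG2, plated overnight at 37 C in MEM plus 10% FBS.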

[15] = biological target: Glucocorticoid receptor (Homo sapiens) (UniProt P04150); assay: qHTS assay to identify small molecule agonists of the glucocorticoid receptor (GR) signaling pathway (AID 720691; active = well fitted activation curve with a large enough effect in the signal ratio in the repeat runs, not every such curve was filed as active; the % refers to the signal ratio; note: potency is the fitted concentration of half-maximal effect)
Chain of Glucocorticoid receptor (Homo sapiens) (P04150 whole entry, looked up): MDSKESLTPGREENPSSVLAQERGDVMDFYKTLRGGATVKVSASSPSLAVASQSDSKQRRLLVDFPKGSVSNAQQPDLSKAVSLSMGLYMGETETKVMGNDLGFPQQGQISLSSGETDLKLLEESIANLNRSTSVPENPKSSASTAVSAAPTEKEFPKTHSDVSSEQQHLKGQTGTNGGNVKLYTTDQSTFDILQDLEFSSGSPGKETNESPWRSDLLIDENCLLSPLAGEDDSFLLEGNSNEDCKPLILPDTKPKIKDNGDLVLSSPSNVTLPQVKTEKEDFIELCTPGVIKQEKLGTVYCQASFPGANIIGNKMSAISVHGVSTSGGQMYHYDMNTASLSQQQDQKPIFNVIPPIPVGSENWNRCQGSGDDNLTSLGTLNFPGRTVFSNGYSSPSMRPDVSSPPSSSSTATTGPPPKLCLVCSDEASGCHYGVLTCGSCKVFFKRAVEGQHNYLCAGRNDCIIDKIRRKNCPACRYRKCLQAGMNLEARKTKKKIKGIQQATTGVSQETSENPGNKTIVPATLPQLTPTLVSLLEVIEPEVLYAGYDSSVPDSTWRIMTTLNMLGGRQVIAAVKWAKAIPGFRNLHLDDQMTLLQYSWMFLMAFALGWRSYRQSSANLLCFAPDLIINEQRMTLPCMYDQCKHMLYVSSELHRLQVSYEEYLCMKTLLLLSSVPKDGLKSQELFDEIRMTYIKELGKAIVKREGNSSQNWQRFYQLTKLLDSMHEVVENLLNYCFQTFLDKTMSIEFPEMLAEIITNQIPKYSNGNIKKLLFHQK
How it was run: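 Steps: seed GR-bla HeLa cells, incubate 4 h at 37 C/5% CO2; pin-transfer DMSO-dissolved compounds; incubate 18 h at 37 C; add LiveBLAzer B/G FRET substrate; after 2 h at room temperature, measure fluorescence.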

[16] = qHTS assay for small molecules that induce genotoxicity in human embryonic kidney cells expressing luciferase-tagged ATAD5 - cell viability (AID 651634; calls by dose curve; note: nearly all actives have a fitted effect of over 25% in size; note: potency is the fitted concentration of half-maximal effect)
How it was run: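 Cells (HEK293T, luciferase-tagged ATAD5) are seeded at 2,000 per well, dosed with compound or DMSO vehicle, and incubated 15.5 hr at 37C and 5% CO2. CellTiter-Fluor is added for 30 min before fluorescence is measured.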

[17] = qHTS assay for small molecule disruptors of the mitochondrial membrane potential - cell viability (AID 720634; calls by dose curve;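 note: human HepG2 liver cancer cells; series mostly up to about 83 µM; nearly all actives have a fitted effect of over 20% in size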)
How it was run: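 Cytotoxicity was measured by ATP quantitation in HepG2 wells that had first been treated with compound for 1 hr and stained with m-MPI dye; CellTiter-Glo incubation was 30 min at room temperature.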

[18] = qHTS assay to test for compound auto fluorescence at 590 nm (red) in HEK293 cell free culture (AID 720683)
How it was run: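 Red-channel autofluorescence of compounds in culture medium (DMEM, 10% FBS), no cells, measured at 540/590 nm. Rose Bengal sodium is the reference fluorophore for equivalence.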

[19] = qHTS assay to test for compound auto fluorescence at 590 nm (red) in HepG2 cell free culture (AID 720684)
How it was run: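 No cells present: MEM + 10% FBS only. Compound pinned in, red label read (540/590 nm). Activity = fluorescence equivalent to Rose Bengal sodium.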

[20] = biological target: Glucocorticoid receptor (Homo sapiens) (UniProt P04150); assay: qHTS assay to identify small molecule antagonists of the glucocorticoid receptor (GR) signaling pathway (AID 720692; active = well fitted inhibition curve with a large enough effect in the signal ratio in the repeat runs, not every such curve was filed as active; the % refers to the signal ratio; note: potency is the fitted concentration of half-maximal effect)
How it was run: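 Antagonism was scored as loss of dexamethasone-driven (5 nM final) reporter signal in HeLa cells bearing a glucocorticoid response element–beta-lactamase construct, after 18 h compound exposure at 37 C and 2 h FRET substrate loading.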

Structure (SMILES)	Potency [1]	Potency [2]	Potency [3]	Potency [4]	outcome [5]	outcome [6]	Potency [7]	outcome [8]	outcome [9]	Potency [10]	outcome [11]	Potency [12]	outcome [13]	Potency [14]	Potency [15]	Potency [16]	Potency [17]	outcome [18]	outcome [19]	Potency [20]
Fc1ccccc1[C@@H](F)COC1CCC(Nc2ncnc3[nH]ncc23)CC1 (stereo partly specified)	inactive	inactive	inactive	2.73 µM (active)	inactive	inactive	inactive	inactive	inactive	inactive	inactive	inactive	inactive	inactive	inactive	–	–	–	–	–
C[C@]12CCC(=O)C=C1C=C[C@@H]1[C@@H]2CC[C@@]2(C)[C@H]1CC[C@@]21CCC(=O)O1	inactive	inactive	–	inactive	inactive	inactive	inactive	–	inactive	–	inactive	inactive	inactive	inactive	inactive	inactive	inactive	inactive	inactive	10.7 µM (active)
O=C(O)C(Cc1cc(I)c(O)c(I)c1)c1ccccc1 (stereo unspecified)	–	inactive	inactive	–	inactive	inactive	–	inactive	inactive	inactive	inactive	inactive	inactive	–	inactive	inactive	inactive	inactive	inactive	inactive
CCCCCCCCCCOS(=O)(=O)O	–	inactive	inactive	–	inactive	inactive	inactive	inactive	inactive	inactive	inactive	inactive	inactive	–	–	inactive	–	inactive	inactive	–
NC(=O)Nc1ccc(Cl)c(Cl)c1	–	inactive	inactive	48.4 µM (active)	inactive	inactive	inactive	inactive	inactive	inactive	inactive	inactive	inactive	inactive	–	inactive	–	inactive	inactive	48.9 µM (active)
COCc1c(C(C)C)nc(C(C)C)c(/C=C/[C@@H](O)C[C@@H](O)CC(=O)O)c1-c1ccc(F)cc1	–	inactive	inactive	–	inactive	inactive	inactive	inactive	inactive	inactive	inactive	inactive	–	inactive	–	inactive	–	inactive	inactive	3.38 µM (active)
C[C@@H]1C[C@H]2[C@@H]3CCC4=CC(=O)C=C[C@]4(C)[C@@]3(F)[C@@H](O)C[C@]2(C)[C@@]1(O)C(=O)CO	–	inactive	inactive	–	inactive	–	inactive	inactive	inactive	inactive	inactive	inactive	inactive	inactive	–	inactive	inactive	inactive	inactive	–
CCC1(C)CC(=O)NC1=O (stereo unspecified)	–	inactive	inactive	–	inactive	inactive	inactive	inactive	–	inactive	inactive	inactive	inactive	inactive	inactive	inactive	–	inactive	inactive	inactive
CCN(Cc1cccc(S(=O)(=O)O)c1)c1ccc(C(=C2C=CC(=[N+](CC)Cc3cccc(S(=O)(=O)[O-])c3)C=C2)c2ccccc2)cc1	–	inactive	inactive	–	inactive	inactive	inactive	inactive	inactive	–	inactive	inactive	inactive	inactive	–	inactive	inactive	inactive	inactive	–
CC(C)C(OC(=O)c1ccccc1)C(C)(C)COC(=O)c1ccccc1 (stereo unspecified)	–	inactive	inactive	27.3 µM (active)	inactive	inactive	inactive	inactive	inactive	inactive	inactive	inactive	inactive	–	–	inactive	–	inactive	inactive	–
COC(OC)(C(=O)c1ccccc1)c1ccccc1	–	inactive	inactive	–	inactive	inactive	inactive	inactive	inactive	inactive	inactive	inactive	–	inactive	inactive	inactive	inactive	–	–	inactive
CCCC(=O)O[C@]1(C(=O)COC(=O)CC)CC[C@H]2[C@@H]3CCC4=CC(=O)CC[C@]4(C)[C@H]3[C@@H](O)C[C@@]21C	–	inactive	inactive	inactive	inactive	inactive	inactive	inactive	inactive	inactive	inactive	inactive	inactive	inactive	0.301 µM (active)	inactive	–	–	inactive	–
CCCCCCCC/C=C\CCCCCCCC(=O)OC(CO)CO	–	inactive	inactive	–	inactive	inactive	inactive	inactive	inactive	inactive	inactive	inactive	inactive	inactive	inactive	inactive	–	–	inactive	–
C=CC(C)(C)CC(=O)OC	–	inactive	inactive	–	inactive	inactive	inactive	inactive	inactive	inactive	inactive	inactive	inactive	inactive	inactive	inactive	–	inactive	inactive	inactive
CC(C)CCCCCOC(=O)CCCCC(=O)OCCCCCC(C)C	–	inactive	inactive	–	inactive	inactive	inactive	–	inactive	–	inactive	inactive	–	–	inactive	inactive	inactive	inactive	–	inactive
O=C(N[C@@H](c1ccccc1)[C@@H]1CCCCN1)c1cccc(C(F)(F)F)c1Cl	–	inactive	inactive	–	inactive	inactive	inactive	inactive	–	inactive	inactive	inactive	inactive	–	inactive	inactive	inactive	inactive	inactive	–
Cc1occc1C(=O)Nc1ccc(C(=O)N2CCC(F)(F)/C(=C\C(=O)N3CCC(N4CCCCC4)CC3)c3ccccc32)cc1	–	inactive	inactive	–	inactive	–	inactive	–	–	inactive	inactive	inactive	inactive	inactive	inactive	inactive	inactive	inactive	inactive	inactive
O=C(CS)OCCOC(=O)CS	–	30.6 µM (active)	inactive	–	inactive	inactive	inactive	inactive	inactive	inactive	inactive	inactive	inactive	inactive	–	inactive	–	inactive	inactive	–
CCCCC(CC)CNCC(CC)CCCC (stereo unspecified)	–	inactive	inactive	–	inactive	inactive	inactive	inactive	inactive	inactive	inactive	inactive	inactive	inactive	inactive	inactive	–	inactive	–	–
Cc1c(C(=O)NN2CCCCC2)nn(-c2ccc(Cl)cc2Cl)c1-c1ccc(Cl)cc1	–	inactive	23.7 µM (active)	–	inactive	inactive	inactive	inactive	inactive	inactive	inactive	inactive	inactive	–	inactive	inactive	inactive	–	inactive	–
CN(C)C(=O)Nc1ccc(Oc2ccc(Cl)cc2)cc1	–	inactive	inactive	6.11 µM (active)	inactive	–	inactive	inactive	–	inactive	inactive	inactive	–	inactive	–	inactive	–	–	inactive	–
Cc1cc(S(=O)(=O)O)ccc1N=Nc1c(O)ccc2ccccc12	–	inactive	inactive	–	inactive	inactive	inactive	inactive	–	inactive	inactive	inactive	–	inactive	–	48.6 µM (active)	inactive	inactive	inactive	–
NC(=O)Cn1c(=O)cc(CCN2CCN(c3nccc4sccc34)CC2)c2ccc(F)cc21	–	inactive	inactive	–	inactive	–	inactive	inactive	–	–	inactive	inactive	inactive	inactive	inactive	inactive	inactive	–	inactive	inactive
CO[Si](C)(OC)OC	–	inactive	inactive	–	inactive	inactive	inactive	inactive	inactive	inactive	inactive	inactive	inactive	–	inactive	inactive	inactive	inactive	inactive	inactive
OC(CCCN1CCCCC1)(c1ccccc1)c1ccccc1	–	inactive	inactive	–	inactive	inactive	inactive	–	inactive	inactive	inactive	inactive	inactive	inactive	–	inactive	inactive	inactive	inactive	–
C=CC(=C)CCCC(C)(C)OC(C)=O	–	inactive	inactive	–	inactive	inactive	inactive	inactive	–	inactive	inactive	inactive	–	inactive	inactive	inactive	inactive	inactive	inactive	inactive
CCOC(=O)OCC	–	inactive	inactive	–	inactive	inactive	inactive	inactive	inactive	inactive	inactive	inactive	inactive	inactive	inactive	inactive	–	–	inactive	inactive
N#C/C(=C1/SC[C@@H](c2ccc(Cl)cc2Cl)S1)n1ccnc1	–	inactive	inactive	26.6 µM (active)	inactive	inactive	inactive	inactive	inactive	inactive	inactive	inactive	inactive	inactive	inactive	inactive	–	–	inactive	–
CC(=O)OCC(=O)[C@H]1CC[C@H]2[C@@H]3CCC4=CC(=O)CC[C@]4(C)[C@H]3CC[C@]12C	–	inactive	inactive	inactive	inactive	inactive	inactive	inactive	–	inactive	inactive	inactive	inactive	inactive	inactive	inactive	–	–	–	0.848 µM (active)
OCC1CC=CCC1 (stereo unspecified)	–	inactive	inactive	–	inactive	inactive	inactive	inactive	inactive	–	inactive	inactive	–	inactive	inactive	inactive	inactive	inactive	inactive	–

— PubChem BioAssay (Tox21)
